Data taken from the supplement of paper PMC11417369.
In all, about 25,000 sequences were measured (“ln(normalized median fluorescence intensity)”: median about 9.7, highest 2% from about 11 on). The full list was thinned out, with the highest values kept by preference.

tested on: PfAP2-HC AP2 domain (GST-tagged); assay: gcPBM binding intensity (ln(normalized median fluorescence intensity)); higher = stronger DNA binding
Outline: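 GST-tagged P. falciparum DNA-binding domains, expressed in E. coli (about 25 μg on average), were applied for 1 h to an Agilent 4 × 180k array of primer-extended double-stranded 36-bp intergenic genomic probes plus negative controls. The binding buffer was 1× PBS with 1% milk, 0.2 mg/ml BSA, 0.5% salmon testes DNA and 0.03% Triton X-100. Bound protein was detected with Alexa488 anti-GST antibody and scanned at 488 nm. Binding intensity is the highest Masliner-normalised natural-log median intensity across replicate spots of either probe orientation.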

Sequence | gcPBM binding intensity (ln)
TTTTTTACATCCATAAAACTTTTTCTCTTTTAAAAT [CACACA_negctrl_site1745] | 9.43
TTTAAATACAGACATACACACATACACCCACATATA [CACACA_site8078] | 10.2
GAAATAGAGAAACACACACACATATATTTATGTATT [CACACA_site3967] | 10.4
ATATATATATATGTCTGTACATAAAAAATAATAAAT [XGTACX_site3122] | 9.68
AAAAAAAAAAAATACACACAAACACAAATTAAATAA [CACACA_site3809] | 10.3
CACAAGAAAATTCACACACACACATATATATATATA [CACACA_site3880] | 10.9
CAAAAAAATGTGAAGGCATGCAAATATGTAAAATAA [TGCATGCA_site921] | 10.9
CATATATACTCATACACACACACACCGACACAGACA [CACACA_site5026] | 10.3
AAGTATTACAACCACACACACACCTATATATTATAT [CACACA_site4158] | 10.6
TACATACAGATATATACACACATATATAATATATAT [CACACA_site4376] | 10
ATATAGTAAAATTATACACACATGAATTTTCCCATA [CACACA_site3113] | 9.81
AAAAAAAAAAAACACACACACACACCCAAATATATA [CACACA_site150] | 10.6
TTGTGTACATATTAAGTGCATATATATATATATATA | 10.4
GGAATAACCAGACACACACACACATATAAATATGTA [CACACA_site7632] | 11.2
TAAATATATAAATACACACAAACATACATATATATA [CACACA_site4050] | 10.1
TATATATAACTTTATTGTACAAAATATTATGTATTC [XGTACX_site981] | 9.66
AGCCACTTAAAATACACACACACCAAAAAAAAAAAA [CACACA_site5497] | 10.2
AAAAAAAAAAGAAACACACACATATAGATTTATAAC [CACACA_site6927] | 10.9
AATGAACAGACGAGCACACACACACCCATATATATA [CACACA_site1018] | 10.9
TTAATACCCAGACACACACACACAAAATAAAATACA [CACACA_site7968] | 11
AAAAAACACGGACACACACACATATACATACATACA [CACACA_site5470] | 10.6
TTTTTTTTGTTCTATACAATTATAAAAATAAAATAT [XGTACX_negctrl_site53] | 9.06
AAAACAAATAGACACGCACACAAAAAAAAAAAAAAA [CACACA_site801] | 10.3

Sequence | gcPBM binding intensity (ln)
AATATATGGTTTCATGATATAAAATTCAATTTAATG [GTGCAC_negctrl_site610] | 9.51
ATAAAAAAAGGACACACACACATATATTTATTTATA [CACACA_site7438] | 10.5
AAAATATATTAAGGCACACACATACATATATATATA [CACACA_site3723] | 10.7
AATATAAATAAAAACACACACACACCGATATATATA [CACACA_site5283] | 10.8
ATATTATATAAATACACACACACATGCATGCACATA [CACACA_site4236] | 11.2
CATTTTGTTTTAAAGTGTACATTATGTAATATAAAA [XGTACX_site647] | 9.33
ATAATACCCAAGCACACACACACACCGATATATATA [CACACA_site8344] | 11.3
ATAATATATATTAATACACACACACCGATATATATA [CACACA_site9261] | 10.4
GTATTATATTTTAATACACACCCAAATATTAAAAAG [CACACA_site8968] | 9.77
TTTATTAAGAAACACACACACACACCCAAAATAAAA [CACACA_site242] | 10.5
AAATAAAACAGACACACACACACATACACAAAAAAA [CACACA_site7753] | 10.9
ATAAAAAAAGGACACACACACATATATATATATATA [CACACA_site5662] | 10.8
TTATTGTAAATATATGCATGTGCAAAATGAAAAAAA [TGCATGCA_site399] | 9.69
TATACACATAGACACACACACATACACGCACATACA [CACACA_site6908] | 10.7
AAAAAAAACGAACACACACACATACAAAATCTATAT [CACACA_site6795] | 11.1
TATAATAAATCAAATGCACACACACTAATAAAAAAA [CACACA_site7937] | 11.3
TTTATTTATATAATTACACACATATATACACAAATG [CACACA_site8903] | 9.79
CATATATAATAATATTGTACATATATAATAATAATA [XGTACX_site3338] | 9.69
AATATTTAATTCAACACACATACATATTTATTAAAA [CACACA_site2342] | 9.99
CAGAAATAGAGATACACACACACATATATTTATGTA [CACACA_site3968] | 11.3
TTAAAAAAAAAACACACACACATACCCATATATATA [CACACA_site5768] | 10.4
ACACGCACATATATATAAATATATATATATATAAAT [CACACA_negctrl_site1781] | 10.1
AAGTTCAAAATAAATGGTACAGAAGTATATATATCA [XGTACX_site174] | 9.75

Sequence | gcPBM binding intensity (ln)
ATTTTTTCTTTTCGATGTACCCTTCTTATTCTTTAT [XGTACX_site3782] | 10.1
AACACATACAGACACACACACAAAAAAAAAAAAAAA [CACACA_site6322] | 10.9
AATAGATATATAAATACACACAAACATACCTATATA [CACACA_site7823] | 10.6
ATCTTATATTATCACACACACACGCACAAAACAGAA [CACACA_site1463] | 10.3
AAAACACCCAAACACACACACACATATATATATATA [CACACA_site9119] | 10.8
AATGGAAAATTATTAACACACACATATAAATATATA [CACACA_site7899] | 10.1
ATAATATGAAAACACACACACACACTAATAAAAAAA [CACACA_site8617] | 11.5
AAAATACATAAACACACACACACACCGATATATATA [CACACA_site9186] | 11.6
CTTATATTTAGACACACACACAATAAAATGAAAAAA [CACACA_site1031] | 10.3
TAAAGAAATAAATACATACACACATATATATATATA [CACACA_site3363] | 9.89
TTTATTAATGGACACACACACACACCCAAAATAAAA [CACACA_site4294] | 10.5
AAACCAAGGCACAATAATTAAATAAATAAAATCATG [GTGCAC_negctrl_site574] | 9.58
GTATATATTTAAACACGTACACAAAACCCAAAAAAT [XGTACX_site8110] | 9.95
AATAAAATAATAAAAGCACACAAGAATACACCCAAA [CACACA_site7919] | 10.6
CAAAGACACAAACACACACACACATACATACATACA [CACACA_site453] | 11.3
AATAAATATATATTCACACACAAACATATATATATA [CACACA_site4023] | 10
TTTTCTTGTAAATTACGTACGAATGTGTAGAGAAAT [XGTACX_site1339] | 9.47
AAAAATTTCATATTCACACACAAAAAAAAAAAATAT [CACACA_site1592] | 9.96
ATTCATTCATATGTTACACACACACCCACCCATAAA [CACACA_site9066] | 10.1
AAGACACAAAAACACACACACATACATACATACATA [CACACA_site454] | 10.3
CAATATAAAAAACACACGCACACAAAAAAAAAAAAA [CACACA_site3521] | 10.3
TATATATATGGACACACACACATATATATATATTTT [CACACA_site5409] | 10.3
AAGCATACATCAAGCACACACACACCCACAGAGACA [CACACA_site4362] | 10.5

Sequence | gcPBM binding intensity (ln)
TTAACAAAGAAACACACACACACACCCAAAAAAAAA [CACACA_site516] | 10.6
ATTTACATAAATTGCATATATCGATGTAAATAAATA [CACACA_negctrl_site1150] | 9.5
AAAATAATTTTATAGTTGCACTATATCGTATACAAT | 9.71
ATTAGGATATATTAAAGTACTAATATAATACATTTT [XGTACX_site7386] | 9.55
TATTACCCATATTATACACACATATATTATATATAT [CACACA_site1567] | 10.2
TATAAACACCCATATAAACACACATACATACATACA [CACACA_site8791] | 10.2
AAAAAAAAAAGACACACACACATAGACCTCCAATAG [CACACA_site7646] | 10.5
CATACACCCATACATACACACATACATATATATATA [CACACA_site8591] | 9.98
AGAATAAAAAGGAACACACACACACCCATATATATA [CACACA_site3590] | 10.7
TATATATATAGACACACACACATATAAATAAATAAA [CACACA_site444] | 10.4
TATAGAAGCGTTCACACACACACATACATACCCATA [CACACA_site4915] | 11.1
AAACAATTTTTTAAAAGTACTTGAAAATTGTGAAAT [XGTACX_site2461] | 9.63
AAAGGATATGGACACACACACACATATATATATATA [CACACA_site8686] | 10.6
TTATTTTTTAGTAGTACACACTTTTTGTACCTTTTA [CACACA_site4503] | 9.87
TGCTATTTTTTCCTTTTTTTGTATCACAATCATATA [CACACA_negctrl_site1576] | 9.74
ATTAAATCTATATATACACACATGTTTGGTATATTC [CACACA_site2657] | 9.87
TACATAAATTAAAACACACACACACCCAAAAAAAAA [CACACA_site2261] | 10.5
AATAGAATAATCCTTACACACACACCCACACGAATA [CACACA_site8053] | 10.4
CAATGTTGTACATACACACACACAAAAAAAAAATAA [CACACA_site2407] | 11.4
GTAAAAAAATAGCACACACACAAAAACACGCACAAA [CACACA_site6723] | 11.4
